From PubChem BioAssay AID1220 (Sanford-Burnham Center for Chemical Genomics, 2008)
About 1,300 (0.68%) of roughly 190,000 compounds were called active. Shown is part of a subset that was picked to be rich in actives. Values without a mark were called inactive. Rule as the data show it: active = inhibition above about 50%; inactive = the rest.

target: Mannose-6-phosphate isomerase (Homo sapiens) (UniProt P34949); test: MPI inhibition at elevated mannose 6-phosphate – biochemical, fluorescence intensity, high mannose 6-phosphate, primary screen (AID 1220); settings: recombinant PMI enzyme, coupled fluorescence intensity; at 20 µM; active compounds read high
Sequence (P34949 whole entry, looked up): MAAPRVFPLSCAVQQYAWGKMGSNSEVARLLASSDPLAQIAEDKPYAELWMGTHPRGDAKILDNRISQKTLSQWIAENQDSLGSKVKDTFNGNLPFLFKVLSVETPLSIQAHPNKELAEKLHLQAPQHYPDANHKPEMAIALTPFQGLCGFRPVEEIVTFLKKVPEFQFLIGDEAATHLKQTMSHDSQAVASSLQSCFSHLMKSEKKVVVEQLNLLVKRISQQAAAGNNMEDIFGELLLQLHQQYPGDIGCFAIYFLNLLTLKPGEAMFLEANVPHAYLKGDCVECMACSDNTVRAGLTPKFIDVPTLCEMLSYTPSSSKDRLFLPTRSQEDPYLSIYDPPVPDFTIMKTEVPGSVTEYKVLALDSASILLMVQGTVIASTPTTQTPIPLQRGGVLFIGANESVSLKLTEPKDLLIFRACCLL

| SMILES | inhibition |
| --- | --- |
| O=C(CN1CCN(c2ccc(O)cc2)CC1)NC(c1ccccc1)c1ccccc1 | 64% (active) |
| COc1cc(/C=N/NC(=O)[C@H](Cc2c[nH]c3ccccc23)NC(=O)OCC(C)C)cc([N+](=O)[O-])c1O | 14.5% |
| Nc1ccc(N2CCOCC2)c2nonc12 | 57% (active) |
| O=[N+]([O-])c1cc(C=Nc2ccc3ccccc3c2)ccc1Br | 51.5% (active) |
| CC(c1ccco1)N(C(=O)c1ccc(C(F)(F)F)cc1)c1ccccn1 (configuration not stated) | 8.9% |
| COc1ccc(OCC(=O)Nn2c(-c3ccc(C)cc3)nc3ccccc3c2=O)cc1 | 12.7% |
| O=C1C2C3C=CC(CC3)C2C(=O)N1/N=C/c1ccccc1O (configuration not stated) | -0.9% |
| C=CCn1c(SCC(=O)Nc2ccccc2)nnc1-c1cccc(S(=O)(=O)N2CCOCC2)c1 | 3.2% |
| CC1(C)CC(CC(=O)O)(c2ccc(F)cc2)CCO1 (configuration not stated) | 3% |
| C=CCSc1nc2sc3c(c2c(=O)n1CC=C)CCc1ccccc1-3 | 33.5% |
| CCOC(=O)Cc1csc(NC(=O)CSc2nnc(-n3nc(C)cc3C)c3ccccc23)n1 | 6.3% |
| CCOC(=O)c1nn(-c2ccc(F)cc2)c(=O)c2c(N)scc12 | 62.3% (active) |
| CCOc1ccc(S(=O)(=O)Nc2ccc(O)c(Sc3ncn[nH]3)c2)cc1 | 2.5% |
| NC(=O)C1=C[C@H](c2ccc(C(F)(F)F)cc2)C[C@H](OCCCCO)O1 | 53.7% (active) |
| CN1c2cccc3cccc(c23)N(C)C1c1cccs1 | 58.6% (active) |
| CCOC(=O)c1c(C)c(C(=O)NCc2ccccn2)c(C)n1CC | 12.2% |
| COc1ccc(/C=N/Nc2nc(N3CCCC3)nc(N3CCCC3)n2)cc1 | 0.1% |
| CCC12CN3CC(CC)(CN(C1)C3c1c(O)ccc3ccccc13)C2=O (configuration not stated) | 27.9% |
| CN(C)N1C(N)=C(C#N)C(c2cccnc2)C2=C1CCCC2=O (configuration not stated) | 57.9% (active) |
| O=C(Nc1ccc(NC(=O)c2cccs2)cc1)c1cccnc1 | -2.7% |
| COc1cccc(CNC(=S)Nc2cc(C)cc(C)c2)c1 | 4.2% |

| SMILES | inhibition |
| --- | --- |
| CCn1nc(C)c(C(=O)Nc2cc(Oc3ccc(Cl)cc3)cc([N+](=O)[O-])c2)c1C | 4.3% |
| COC(=O)c1ccccc1NC(=O)COc1ccccc1[N+](=O)[O-] | -1.9% |
| O=C(Nc1ccc(Cl)cn1)c1ccc(-c2cc(Cl)ccc2Cl)o1 | -2.7% |
| COc1cc2c(cc1NC(=O)CSc1cccc[n+]1[O-])oc1ccccc12 | -6.2% |
| OC(COC1CCCCC1)CN1CCN(c2ccccc2)CC1 (configuration not stated) | 10.6% |
| COCCNC(=O)c1c(N)n(-c2cccc(C)c2)c2nc3ccccc3nc12 | 25.9% |
| O=C(Nc1c(F)cc(F)cc1Br)C1CCCO1 (configuration not stated) | 15.5% |
| O=C(CCNC(=O)c1ccccc1)Oc1ccc([N+](=O)[O-])cc1 | -10.4% |
| COc1cc(Cl)cc2c1Sc1ccccc1/C2=C/CCN(C)C | -9.3% |
| Cc1nc(-c2ccncc2)sc1C(=O)Nc1ccc(Cl)cc1 | 6.1% |
| CCOC(=O)C1CCN(S(=O)(=O)c2ccc(C(=O)OC)cc2)CC1 | -3.3% |
| CCn1c(SCC(=O)N/N=C/C(C)=C/c2ccco2)nnc1-c1ccccc1 | 43.3% |
| O=C1OCCC1Sc1nc2ccccc2c(=O)n1Cc1ccccc1 (configuration not stated) | -1.6% |
| O=C(Oc1cccc2cccnc12)c1cccc([N+](=O)[O-])c1 | 44.3% |
| NC(=O)c1ccc(N2CCN(c3ccc(O)cc3)CC2)c([N+](=O)[O-])c1 | 55.2% (active) |
| COCCCNc1ncnc2c1[nH]c1ccccc12 | 16.1% |
| CC(=O)Cc1nsc(Nc2cccc(C)c2)n1 | 6.5% |
| O=[N+]([O-])c1ccc(N2CCOCC2)cc1SCc1ccco1 | 68.5% (active) |
| CCOc1cc(Cl)c(NC(C)=O)cc1OCC | -3.5% |
| COC(=O)c1c(NC(=O)c2ccco2)sc(C(=O)N(C)C)c1C | 1.2% |
| CC1Oc2ccccc2N(CC(=O)NCc2cccs2)C1=O (configuration not stated) | 5.4% |

| SMILES | inhibition |
| --- | --- |
| Cc1ccccc1NC(=S)NC12CN3CN(CN(C3)C1)C2 | 1.3% |
| CCOc1cc(N2CCOCC2)c(OCC)cc1NC(=O)Cc1cccc2ccccc12 | -0.6% |
| O=C(CC1(O)C(=O)N(Cc2cccc3ccccc23)c2ccccc21)c1cccnc1 (configuration not stated) | 2.3% |
| CCn1c(COc2ccccc2)nnc1SCC(=O)Nc1cc(C)ccc1OC | 8.3% |
| Cn1c(SCC(=O)c2ccc3c(c2)OCO3)nnc1C1COc2ccccc2O1 (configuration not stated) | 1.3% |
| O=C(CNCc1ccncc1)Nc1cc(S(=O)(=O)N2CCCCC2)ccc1Cl | -89% |
| NC(=O)C1=C[C@@H](c2ccc(C(F)(F)F)cc2)C[C@@H](OCCCCO)O1 | 57.4% (active) |
| Oc1ccc2ccccc2c1C=Nc1cc(C(F)(F)F)ccc1N1CCCC1 | 52.1% (active) |
| COc1cc(C2C3C(=O)N(Cc4ccccc4)C(=O)C3ON2c2ccccc2)cc(OC)c1OC (configuration not stated) | 7.3% |
| O=C(Nc1cccc2cccnc12)c1cccc2ccccc12 | -6.9% |
| O=C(Nc1ccc(F)cc1)Nc1ccc(N2CCOCC2)c2nonc12 | 38% |
| CC1CCN(c2c(NCC3CCC(C(=O)NCCc4ccccc4)CC3)c(=O)c2=O)CC1 (configuration not stated) | 1.2% |
| O=C(/C=C\c1ccccc1)Oc1cccc2cccnc12 | 51.9% (active) |
| CC(Cl)c1cc(-c2ncc(C(F)(F)F)cc2Cl)no1 (configuration not stated) | -4.3% |
| COc1ccc(C(=O)OCC(=O)N2C(C)CCCC2C)cc1[N+](=O)[O-] (configuration not stated) | -0.8% |
| Cc1ccc(OC(=O)C(F)(F)F)c2c1NCCC2 | 11.5% |
| COc1ccc(NC(=S)N(CCN2CCOCC2)Cc2cc3cc4c(cc3[nH]c2=O)OCO4)cc1 | 14.7% |
| COc1cc(/C=C(\C#N)c2nc3ccccc3[nH]2)cc(Br)c1OCc1ccc(F)cc1 | 19.3% |
| O=C(Cn1cc(C(F)(F)F)cc(Cl)c1=O)Nc1cc(Cl)cc(Cl)c1 | 13.7% |
| CN(C(=O)COc1ccccc1)c1nnc(-c2cccnc2)s1 | -0.3% |
